# PubChem BioAssay
# How the values were obtained:
# [1] = test system: Human papillomavirus type 1a protein E7 (residues 44-93); assay: HPV1a E7 fragment binders on microarrays, primary screen, biochemical, small-molecule microarray, residues 44-93, 635 nm fluorescence (AID 1108); conditions: small-molecule microarray binding, fluorescence 635 nm; higher = more signal;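 also: E7 fragment applied at 1 µg/mL in TBST for 1 h at 4 C; score combines spot fluorescence with its signal to noise ratio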
# [2] = modulators of HCV replicon luciferase signal, primary screen, HCV replication inhibitor project, Huh7 cells, luciferase reporter (AID 1109); conditions: 48 h, higher = more signal;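 also: huh7 hepatoma cells harbouring a luciferase neomycin HCV replicon reporter; luciferase luminescence as measure of HCV replicon replication; test concentration not given here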
# [3] = biological target: Left-right determination factor 2 (Homo sapiens) (UniProt O00292); assay: LEFTY2 binders on small-molecule microarrays, primary screen, biochemical, small-molecule microarray, 635 nm fluorescence scan (AID 1110); conditions: LEFTY2 binding, higher = more signal
# Chain of Left-right determination factor 2 (Homo sapiens) (O00292 whole entry, looked up): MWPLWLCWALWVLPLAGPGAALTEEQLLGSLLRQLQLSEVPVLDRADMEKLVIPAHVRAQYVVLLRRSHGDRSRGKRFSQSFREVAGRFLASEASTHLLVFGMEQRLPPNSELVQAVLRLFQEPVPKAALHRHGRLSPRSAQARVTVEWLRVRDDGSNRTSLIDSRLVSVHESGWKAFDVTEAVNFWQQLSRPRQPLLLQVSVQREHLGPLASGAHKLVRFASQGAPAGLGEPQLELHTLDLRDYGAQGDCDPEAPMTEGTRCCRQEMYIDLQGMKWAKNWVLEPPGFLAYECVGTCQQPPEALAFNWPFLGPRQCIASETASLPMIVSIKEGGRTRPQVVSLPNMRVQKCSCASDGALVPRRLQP
# [4] = biological target: Calmodulin-1 (Homo sapiens) (UniProt P0DP23); assay: CALM1 binders on microarrays, EGTA buffer, profiling panel, biochemical, small-molecule microarray, Cy5-labelled CALM1 (AID 1111); conditions: Cy5-CALM1 binding fluorescence, higher = more signal;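 also: labelled calmodulin applied in Tris saline Tween buffer holding calcium plus EGTA and DTT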
# [5] = biological target: Calmodulin-1 (Homo sapiens) (UniProt P0DP23); assay: calcium-bound CALM1 binders on microarrays, profiling panel, artefact control for SMM control-protein annotation, biochemical, small-molecule microarray, Cy5-labelled CALM1, plus calcium (AID 1112); conditions: Cy5-CALM1 binding fluorescence, higher = more signal;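 also: score merges spot fluorescence with signal to noise from triplicate slides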
# [6] = small-molecule microarray binders of probe aWnt5a, primary screen, biochemical, biotinylated probe, 635/667 nm fluorescence (AID 1113); conditions: higher = more signal;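 also: score merges 667 nm fluorescence intensity with signal-to-noise per printed feature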
# [7] = small-molecule microarray binders of probe aShh, primary screen, biochemical, biotinylated probe, 635/667 nm fluorescence (AID 1114); conditions: higher = more signal;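 also: probe is biotin-labelled aShh protein from a stem cell growth factor screen; measures binding of labelled protein to compounds printed on the slide; score merges feature fluorescence at 667 nm with signal-to-noise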
# [8] = small-molecule microarray binders of probe aNog, primary screen, biochemical, biotinylated probe, 635/667 nm fluorescence (AID 1115); conditions: higher = more signal;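 also: probe is biotinylated aNog protein used at 0.15 µg/mL for 1 h at 4 C; z-score combines 667 nm fluorescence of each spot with its signal to noise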
# [9] = biological target: Torsin-1A-interacting protein 1 (Homo sapiens) (UniProt Q5JTV8); assay: LAP1 binders from COS7 cell lysate, primary screen, small-molecule microarray, 635/667 nm fluorescence (AID 1116); conditions: COS7-hLAP1 lysate binding, 635 nm fluorescence, higher = more signal
# Chain of Torsin-1A-interacting protein 1 (Homo sapiens) (Q5JTV8 whole entry, looked up): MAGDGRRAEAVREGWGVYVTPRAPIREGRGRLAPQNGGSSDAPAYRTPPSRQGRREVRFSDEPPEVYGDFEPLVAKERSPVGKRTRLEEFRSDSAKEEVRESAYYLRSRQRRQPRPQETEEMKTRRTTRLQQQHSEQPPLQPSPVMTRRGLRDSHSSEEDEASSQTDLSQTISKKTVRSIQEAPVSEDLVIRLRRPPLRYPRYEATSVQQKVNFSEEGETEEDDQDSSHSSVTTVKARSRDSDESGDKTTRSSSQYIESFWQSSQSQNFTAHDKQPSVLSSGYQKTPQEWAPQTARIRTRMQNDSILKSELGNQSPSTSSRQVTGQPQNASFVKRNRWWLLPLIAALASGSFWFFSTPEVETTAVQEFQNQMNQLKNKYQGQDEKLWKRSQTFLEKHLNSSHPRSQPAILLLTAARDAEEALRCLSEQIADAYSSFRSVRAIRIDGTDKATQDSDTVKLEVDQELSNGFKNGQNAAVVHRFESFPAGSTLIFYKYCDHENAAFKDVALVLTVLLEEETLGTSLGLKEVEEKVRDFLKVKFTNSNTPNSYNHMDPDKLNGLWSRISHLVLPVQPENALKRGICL
# [10] = biological target: Alpha-bungarotoxin (Bungarus multicinctus) (UniProt P60615); assay: alpha-bungarotoxin binders on microarray, profiling panel, artefact control for SMM control protein annotation, biochemical, small-molecule microarray, Alexa647 label, 635/667 nm fluorescence (AID 1117); conditions: alpha-BTX-A647 binding fluorescence, higher = more signal
# Chain of Alpha-bungarotoxin (Bungarus multicinctus) (P60615 whole entry, looked up): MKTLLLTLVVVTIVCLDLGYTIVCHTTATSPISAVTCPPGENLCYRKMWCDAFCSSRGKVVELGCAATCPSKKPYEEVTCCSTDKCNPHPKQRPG
Structure (SMILES),composite z-score [1],z-score [2],composite z-score [3],composite z-score [4],composite z-score [5],composite z-score [6],composite z-score [7],composite z-score [8],composite z-score [9],composite z-score [10]
COc1ccc(C#Cc2ccc3c(c2)[C@]2(C(=O)N3)[C@H](C(=O)NC[C@H](O)c3ccccc3)[C@H]3C(=O)O[C@H](c4ccccc4)[C@H](c4ccccc4)N3[C@@H]2c2ccc(OCCO)cc2)cc1,1.43,-2.13,0.965,0.841,-0.203,0.0037,0.327,-0.611,0.952,1.76
O=C1C[C@]2(c3ccc([N+](=O)[O-])cc3)C(=O)N(CC(F)(F)F)c3cc(CO)ccc3[C@H]2N1CC12CC3CC(CC(C3)C1)C2,0.193,-0.156,-0.211,-0.28,-0.285,-0.147,-0.229,-0.364,-0.371,0.224
[N-]=[N+]=NCc1ccccc1C[C@]1(C(=O)O)N=C(c2ccc(OCCCO)cc2)O[C@H]1c1ccccc1CN=[N+]=[N-],1.43,-1.21,-0.524,1.74,0.411,-0.0792,-0.0146,1.16,0.978,1.68
CC(C)CNC(=O)[C@@]1(c2ccc([N+](=O)[O-])cc2)CC(=O)N(CC23CC4CC(CC(C4)C2)C3)[C@@H]1c1ccc(CO)cc1,1.07,-2.62,-0.15,-0.367,0.113,0.0215,-0.0709,1.23,1.96,0.438
COCC(=C=CC[C@@H](O)c1ccc(CO)o1)CCO,-0.494,-0.711,0.744,-0.699,-0.662,-0.124,-0.217,-0.387,2.23,-0.0933
COc1ccc(C(O)C2C=CC3C(=O)N(C)C(=O)C3N2Nc2ccccc2)cc1OCc1ccccc1 (stereo not given),1.43,-0.685,0.195,1.52,0.519,-0.0529,-0.221,0.289,1.25,1.79
CCCN1C(=O)[C@@]2(CCC(=O)OC(C)(C)C)N=C(c3ccc(OCCCO)cc3)O[C@H]2c2ccccc21,1.11,-2.75,0.163,0.786,-0.38,0.0044,-0.0866,-0.0875,0.816,0.285
COCCOC(=O)N1C(=O)[C@@]2(c3cc(C#CCNC(N)=O)ccc31)[C@H](c1ccc(OCCO)cc1)N1[C@H](c3ccccc3)[C@H](c3ccccc3)OC(=O)[C@H]1[C@@H]2C(=O)N1CCc2cc(OC)c(OC)cc2C1,0.901,-0.966,0.603,0.243,0.273,-0.148,-0.0035,-0.0428,0.743,0.664
C=CCOC(=O)[C@@H]1[C@H]2C(=O)O[C@H](c3ccccc3)[C@H](c3ccccc3)N2[C@H](c2ccc(OCCOC(=O)[C@@H]3C[C@@H]4C(=O)N[C@@H](Cc5ccccc5)C(=O)N4[C@@H]3c3cccc(OCCO)c3)cc2)[C@@]12C(=O)Nc1ccc(I)cc12,1.36,-1.34,0.692,-0.0116,-0.137,-0.0516,-0.0211,1.07,1.31,1.25
Cc1ccc(S[C@]2(C(=O)O)CC(=O)N(C3Cc4ccccc4C3)[C@@H]2c2ccc(CO)cc2I)cc1,-0.104,-0.517,-0.67,-0.212,-0.196,-0.117,-0.156,0.22,0.365,0.835
COC(=O)C1=CC(CCCO)=CC(C2CC2)N(Cc2sc3ccccc3c2Cl)C=C1C(=O)OC (stereo not given),1.44,-2.53,0.101,1.49,0.952,0.168,0.441,0.838,1.74,1.84
COc1ccc([Si](C)(C)[C@H]2[C@H](CCn3cc(CCO)nn3)O[C@@]3(C(=O)N(Cc4ccc(N5CCOC5=O)cc4)c4ccccc43)[C@@H]2C)cc1,0.469,-4.2,-0.129,0.122,0.0117,-0.124,0.0469,0.0581,1.03,1.27
Cc1cc(C)c(C(O)C2C=CC3C(=O)N(C)C(=O)C3N2Nc2ccccc2)c(C)c1 (stereo not given),-0.7,0.228,0.627,1.16,-0.0299,0.881,0.365,1.45,1.23,0.821
COc1ccc(CCN2C(=O)[C@@]3(Cc4ccccc42)c2ccccc2C(=O)N(Cc2ccccc2Cl)[C@H]3c2ccc(CO)cc2)cc1,-0.782,0.0889,-0.622,0.102,0.45,-0.176,-0.138,-0.272,0.0577,0.0121
COC(=O)c1ccc(C(O)C2C=CC3C(=O)N(C)C(=O)C3N2NC(=O)OC(C)(C)C)o1 (stereo not given),0.703,-0.104,0.432,0.81,-0.493,0.112,-0.0904,0.672,2.02,0.977
COC(=O)[C@@]1(Cc2ccc(OC)cc2)[C@H]2c3cc(C(=O)N4CCCC4)n(Cc4cc(F)cc5c4OCOC5)c3C[C@H]2CN1C(=O)c1ccccc1,0.756,-3.58,-0.474,1.37,0.365,0.223,0.108,0.0549,0.831,0.408
COc1ccc(C(O)C2C=CC3C(=O)NC(=O)C3N2Nc2ccccn2)cc1OCc1ccccc1 (stereo not given),-0.156,-0.129,-0.0932,0.916,0.0805,-0.15,-0.0886,0.185,0.474,0.251
COC(=O)C[C@H]1O[C@]2(C(=O)N(Cc3ccccc3)c3ccc(NC(C)=O)cc32)[C@@H](C)[C@@H]1[Si](C)(C)c1ccc(OC)cc1,0.866,-2.23,0.104,0.403,-0.352,-0.096,-0.2,0.188,0.538,0.226
Cc1cc(C)c(C(O)C2C=CC3C(=O)N(c4ccccc4)C(=O)C3N2Nc2ccc(C#N)cc2)c(C)c1 (stereo not given),0.486,-0.111,0.219,2.56,1.17,0.0894,-0.0793,1.97,0.922,1.79
CCCC[C@@H]1C[C@H]1[C@@H](NC(=O)c1ccc(-c2ccccc2)cc1)c1ccc(-c2ccccc2)cc1,0.511,-0.787,0.848,0.212,-0.836,-0.0459,1.37,-0.435,0.285,0.364
N#Cc1ccc(NN2C(C(O)c3ccc([N+](=O)[O-])cc3)C=CC3C(=O)N(c4ccccc4)C(=O)C32)cc1 (stereo not given),0.61,0.69,0.0872,0.971,0.235,0.119,0.935,1.18,0.818,0.752
[N-]=[N+]=Nc1ccccc1C[C@]1(C(=O)NCCN2CCOCC2)N=C(c2ccc(OCCCO)cc2)O[C@H]1c1ccccc1,1.03,-1.99,-0.0447,0.169,0.129,-0.103,0.123,-0.465,1.44,0.968
CCOC(=O)C[C@H]1[C@H](OC(=O)c2ccc(-c3ccccc3)cc2)[C@@H](NC(=O)Cc2ccc(OC)cc2)c2cc(OCCCO)ccc2N1C(=O)c1ccc2ccccc2n1,1.13,-1.92,0.0394,0.882,-0.0431,0.0068,-0.282,-0.201,-0.0103,0.0263
O=C1O[C@@H](c2ccccc2)[C@@H](c2ccccc2)N2[C@@H](c3ccc(OCCO)cc3)[C@]3(C(=O)Nc4ccc(C#CC5=CCCCC5)cc43)[C@@H](C(=O)O)[C@H]12,0.594,-1.63,0.374,2.23,1.15,-0.102,-0.107,0.167,1.57,2.89
COCCOC(=O)N1C(=O)[C@@]2(c3cc(C#CCNC(N)=O)ccc31)[C@H](C(=O)N1CCN(c3ncccn3)CC1)[C@H]1C(=O)O[C@H](c3ccccc3)[C@H](c3ccccc3)N1[C@@H]2c1ccccc1OCCO,1.38,-1.05,0.877,0.97,0.264,0.0375,0.175,-0.319,0.82,0.904
